# Screen size: about 280,000 compounds; about 180 (0.064%) were called active. Calls follow the shape of the dose curve; as a rule, active = well fitted inhibition curve with a large enough effect; inconclusive = small, poorly fitted or top-dose-only effect, or effect the other way; inactive = flat fitted curve, though single readings scatter. Shown is part of a subset that was picked to be rich in actives.
# Molecular target: Thyroid hormone receptor beta (Homo sapiens) (UniProt P10828)
# Assay: qHTS for Inhibitors of the Interaction of Thyroid Hormone Receptor and Steroid Receptor Coregulator 2; also: nearly all actives have a fitted effect of over 50% in size;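 as to activity change, negative = inhibition: plate controls were bound peptide for no effect and peptide without receptor for full effect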
# Conditions: TRbeta-SRC2 peptide binding, fluorescence polarization, receptor liganded with 1 µM T3; series mostly up to 201 µM; activity change, negative = inhibition: at the top concentration
# Description: NIH Molecular Libraries Probe Production Network [MLPCN]
# NIH Chemical Genomics Center [NCGC]
# Assay Provider: R. Kip Guy, St. Jude Children's Research Hospital
# Thyroid receptor (TR) regulates many homeostatic processes including basal metabolism, cardiovascular function, body weight, and lipid trafficking. TR modulators are potential therapeutics for obesity and hyperlipidemias but current thyroid analogs have undesirable side effects, particularly cardiac stimulation. To identify inhibitors that specifically prevent the interaction of TR with the steroid receptor coregulator 2 (SRC2), a fluorescence polarization assay was screened. This assay detects interaction of the ligand-binding domain of human TRb with a Texas Red labeled SRC2 peptide, corresponding to a 20 amino acid region of the nuclear receptor interaction domain (Arnold et al., 2006). Small molecule inhibitors that block the interaction of TR and SRC2 are detected by a decrease in fluorescence polarization.
# Arnold, L. A.; Estebanez-Perpina, E.; Togashi, M.; Shelat, A.; Ocasio, C. A.; McReynolds, A. C.; Nguyen, P.; Baxter, J. D.; Fletterick, R. J.; Webb, P.; Guy, R. K. A high-throughput screening method to identify small molecule inhibitors of thyroid hormone receptor coactivator binding. Sci STKE 2006, p 13.
# NCGC Assay Protocol Summary:
# For screening, 5 uL/well 0.6 uM TRb and 20 nM SRC2 Texas Red in protein buffer (20mM Tris hydrochloride, 100mM NaCl, 10% glycerol, 1mM EDTA, 0.01% NP-40, 1mM DTT, 1uM T3 and 5% DMSO) was dispensed into black solid 1536-well plates (Grenier) using a solenoid-based dispenser. Following transfer of 23 nL compound or DMSO vehicle by a pin tool, the plates were centrifuged 15 s at 1000 RPM and incubated 5 hr at ambient temperature. The plates were read by an Envision (Perkin Elmer) to detect fluorescence polarization of SRC2 Texas Red (555 nm excitation and 632 nm emission). Data were normalized to unbound (all components except TRb) and bound SRC2 Texas Red controls. In this assay, we provide % activity data for each concentration as well as potencies for the active compounds.
# Keywords: NIH Roadmap, MLPCN, MLI, MLSMR, qHTS, NCGC, qHTS, thyroid hormone receptor, steroid receptor coactivator, fluorescence polarization
# Potency is read from the fitted curve at half-maximal effect.
# Thyroid hormone receptor beta (Homo sapiens), sequence (P10828 whole entry, looked up): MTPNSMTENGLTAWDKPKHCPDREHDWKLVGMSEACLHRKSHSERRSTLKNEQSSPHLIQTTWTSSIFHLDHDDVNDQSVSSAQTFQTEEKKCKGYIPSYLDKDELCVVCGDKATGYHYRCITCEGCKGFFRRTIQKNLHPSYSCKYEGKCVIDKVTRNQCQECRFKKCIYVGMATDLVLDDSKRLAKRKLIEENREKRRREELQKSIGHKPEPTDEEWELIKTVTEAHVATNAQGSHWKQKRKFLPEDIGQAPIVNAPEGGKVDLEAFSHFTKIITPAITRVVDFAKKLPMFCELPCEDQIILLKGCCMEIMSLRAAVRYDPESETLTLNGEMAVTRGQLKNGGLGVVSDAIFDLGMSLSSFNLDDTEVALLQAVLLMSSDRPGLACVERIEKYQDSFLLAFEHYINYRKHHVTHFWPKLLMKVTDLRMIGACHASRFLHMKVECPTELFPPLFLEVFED
SMILES,Potency,"activity change, negative = inhibition"
[Ga]#[As],–,5.9% (inactive)
CCOP(=O)(SC(C)CC)SC(C)CC (stereo not given),–,-2.05% (inactive)
CC[N+](C)(CC)CCC[n+]1c(-c2ccccc2)c2cc(N)ccc2c2ccc(N)cc21,44.7 µM (active),–
COc1nc(C)nc(NC(=O)NS(=O)(=O)c2ccccc2CCC(F)(F)F)n1,–,-2.66% (inactive)
Oc1ccc(C2(c3ccc(O)cc3)c3ccccc3-c3ccccc32)cc1,–,1.29% (inactive)

# Source: PubChem BioAssay AID1469 (National Center for Advancing Translational Sciences (NCATS), 2008)
